Test results: PubChem BioAssay
Active and inactive are the calls of the source.

Assay: cell viability in Huh7 cells, primary screen, cytotoxicity control for HCV replication inhibitor project, CellTiter-Glo luminescence, basal, 48 h (AID 1143);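 further: Huh7 hepatoma cells carrying a hepatitis C replication reporter with no stimulus; test concentration not given here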
Settings: Huh7 HCV replicon, higher = more signal, called active from +8 up or from −8 down
For `CC(C)C(=C=CC[C@@H](O)c1ccc(OCCO)cc1)CCO`, the z-score was -2.09 (inactive).
For `CC#CCO[Si](C#CCCCCCC)(C(C)C)C(C)C`, the z-score was -1.03 (inactive).
With `CN(C)CCCC[C@@H]1NC(=O)[C@H]2C[C@@H](C(=O)NCc3ccc(F)cc3)[C@@H](c3ccc(O)cc3)N2C1=O` the z-score was 0.0491 (inactive).
For `CC(C)N1CC=CC23O[C@@H]4C=CCCOC(=O)C4[C@H]2C(=O)N(CCCCCO)[C@@H]3C1=O` (stereo partly specified), the z-score was 0.317 (inactive).
With `COCCOC(=O)N1C(=O)[C@@]2(c3ccccc31)[C@H](C(=O)N1CCCCCCC1)[C@H]1C(=O)O[C@H](c3ccccc3)[C@H](c3ccccc3)N1[C@@H]2c1ccc(O)cc1` the z-score was -2.11 (inactive).
For `C#CCN([C@H](/C=C/C1CC1)[C@@H](O)Cc1ccccc1)[C@@H](Cc1ccccc1)C(=O)OC`, the z-score was -2.91 (inactive).
In the case of `COC(=O)[C@@]1(Cc2ccc(F)cc2)[C@H]2c3cc(C(=O)N(C)C)n(CCn4cc([N+](=O)[O-])nc4C)c3C[C@H]2CN1C(=O)c1ccccc1`, the z-score is reported as 0.278 (inactive).
With `CCOC(=O)C[C@H]1[C@H](OC(=O)Cc2ccc3c(c2)OCO3)[C@@H](NC(=O)c2ccccc2)c2cc(OCCCO)ccc2N1C(=O)Cc1ccc(OC)cc1` the z-score was -1.82 (inactive).
For `C[N+](C)(C)CCCC[C@@H]1NC(=O)[C@H]2C[C@@H](C(=O)NCCCCCNC(=O)CS)[C@@H](c3ccc(O)cc3)N2C1=O`, the z-score was -0.523 (inactive).
With `CN1C(=O)[C@]2(CCS(=O)(=O)c3ccccc3)N=C(c3ccc(OCCCO)cc3)O[C@@H]2c2ccccc21` the z-score was -3.67 (inactive).
For `O=C1O[C@@H](c2ccccc2)[C@@H](c2ccccc2)N2[C@@H](c3ccc(OCCO)cc3)[C@]3(C(=O)Nc4ccc(C#CCCO)cc43)[C@@H](C(=O)Nc3nc4ccccc4s3)[C@H]12`, the z-score was -2.56 (inactive).
In the case of `COCCn1c(C(=O)N2CCCC2)cc2c1C[C@H]1CN(C(=O)c3ccccc3)[C@@](Cc3ccccc3)(C(=O)OC)[C@@H]21`, the z-score is reported as -1.01 (inactive).
With `CC(C)(C)N1CC=CC23O[C@@H]4/C=C\CCCOC(=O)C4[C@H]2C(=O)N(CCCCCCO)[C@@H]3C1=O` (stereo partly specified) the z-score was -0.0711 (inactive).
In the case of `CCCC[C@@H](O)C1=C(COC)Cn2c(=O)n(-c3ccccc3)c(=O)n2[C@H]1CO`, the z-score is reported as -0.915 (inactive).
For `COC(=O)[C@@H]1N=C(c2ccc(OCCCO)cc2)O[C@@H]1c1ccccc1CN=[N+]=[N-]`, the z-score was -1.04 (inactive).
With `CN1C=C(C(=O)OCCS(C)(=O)=O)C(C(=O)OCCS(C)(=O)=O)=CC(CCCO)=CC1c1ccc(CN2CCCC2)cc1` (stereo unspecified) the z-score was -0.209 (inactive).
In the case of `COCCOC(=O)N1C(=O)[C@@]2(c3ccccc31)[C@H](C(N)=O)[C@H]1C(=O)O[C@H](c3ccccc3)[C@H](c3ccccc3)N1[C@@H]2c1ccc(OCCO)cc1`, the z-score is reported as -1.57 (inactive).
With `CC(C)CNC(=O)[C@@H]1c2ccccc2C(=O)N(C(C)C)[C@H]1c1ccc(CO)cc1` the z-score was -1.93 (inactive).
For `CC(C)c1ccc(NN2C(C(O)C(C)C)C=CC3C(=O)N(c4ccccc4)C(=O)C32)cc1` (stereo unspecified), the z-score was -0.135 (inactive).
In the case of `COCCOC(=O)N1C(=O)[C@@]2(c3cc(C#CCC(C(=O)OC)C(=O)OC)ccc31)[C@H](C(=O)N1CCCCCCC1)[C@H]1C(=O)O[C@H](c3ccccc3)[C@H](c3ccccc3)N1[C@@H]2c1ccccc1OCCO`, the z-score is reported as -5.66 (inactive).
With `O=C(NCCO)C1=C[C@H](Oc2ccccc2I)[C@@H](O)[C@H](NCc2ccc(F)cc2)C1` the z-score was -2.8 (inactive).
In the case of `COC(=O)Cn1c(C(=O)N(C)C)cc2c1C[C@H]1CN(C(=O)c3ccccc3)[C@@](Cc3ccc(OC)cc3)(C(=O)OC)[C@@H]21`, the z-score is reported as -1.99 (inactive).
In the case of `[N-]=[N+]=NCc1ccccc1C[C@]1(C(=O)NCc2ccccc2)N=C(c2ccc(OCCCO)cc2)O[C@H]1c1ccccc1CN=[N+]=[N-]`, the z-score is reported as -4.58 (inactive).
For `CC(=O)NCCCC[C@@H]1NC(=O)[C@H]2C[C@@H](C(=O)NCCCCCC[N+](C)(C)C)[C@@H](c3ccc(O)cc3)N2C1=O`, the z-score was -0.385 (inactive).
With `[N-]=[N+]=NCc1ccccc1C[C@]1(C(=O)N2CCCCC2)N=C(c2ccc(OCCCO)cc2)O[C@H]1c1ccccc1` the z-score was -5.06 (inactive).
For `COc1ccc(CCNC(=O)[C@@]2(Sc3ccc(C)cc3)CC(=O)N(C(C)C)[C@@H]2c2ccc(CO)cc2)cc1`, the z-score was -0.583 (inactive).
